The panel holds about 79,000 compounds, 15% with a hit somewhere; the sample as a whole holds those more often. Values without a mark were called inactive. Activity calls are given as the source filed them. Rule as the data show it: active = growth inhibition above about 70%; inactive = the rest.
Key:
[1] = NCI Yeast Anticancer Drug Screen. Data for the rad50 strain (AID 155);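 also: 0% = growth of vehicle-only cultures of the same strain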; details: S. cerevisiae rad50 strain growth inhibition; at 50.0 µM; stronger effect = higher value
How it was run: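 Cells are treated with compound, grown, and their growth is then scored against vehicle-only cultures of the same repair-deficient yeast strain.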

[2] = NCI Yeast Anticancer Drug Screen. Data for the mec2-1 strain (AID 157); details: S. cerevisiae mec2-1 strain, at 50.0 µM, stronger effect = higher value
How it was run: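 Each compound was tested on mec2-1 yeast, a strain altered in DNA damage repair or cell cycle control. Growth inhibition is reported relative to vehicle.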

[3] = NCI Yeast Anticancer Drug Screen. Data for the sgs1 mgt1 strain (AID 161);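 also: 0% = growth of cultures given vehicle only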; details: S. cerevisiae sgs1 mgt1 strain, at 50.0 µM, stronger effect = higher value
How it was run: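 Test agents were incubated with a DNA-repair-mutant yeast strain. Growth was then read and compared against vehicle-treated controls.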

[4] = NCI Yeast Anticancer Drug Screen. Data for the cln2 rad14 strain (AID 165);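 also: 0% = growth equal to vehicle treated cultures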; details: S. cerevisiae cln2 rad14 strain, at 50.0 µM, stronger effect = higher value
How it was run: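 Test compounds were added to cln2 rad14 yeast cultures; inhibition of growth was then determined by comparison with vehicle treatment.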

[5] = NCI Yeast Anticancer Drug Screen. Data for the bub3 strain (AID 167); details: S. cerevisiae bub3 mutant strain, at 50.0 µM, stronger effect = higher value
How it was run: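 Part of a panel of yeast mutants defective in DNA damage repair or cell cycle regulation. Each strain is grown with compound, and inhibition is calculated relative to solvent-treated cultures.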

[6] = NCI Yeast Anticancer Drug Screen. Data for the mlh1 rad18 strain (AID 175); details: S. cerevisiae mlh1 rad18 strain growth inhibition; at 50.0 µM; stronger effect = higher value
How it was run: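 Inhibition values reflect reduced growth of mutant yeast versus vehicle-treated controls following compound exposure; the mutations affect DNA damage repair.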

O=[N+]([O-])c1ccn(O)c(=Nc2ccccc2)c1
growth inhibition [1]: 1.7% | growth inhibition [2]: 11.2% | growth inhibition [3]: 5.45% | growth inhibition [4]: -32.5% | growth inhibition [5]: -14.9% | growth inhibition [6]: 20.4%

OC1(C2(O)CCCCC2)CCCCC1
growth inhibition [1]: -38.2% | growth inhibition [2]: 13.4% | growth inhibition [3]: 22.1% | growth inhibition [4]: -32.5% | growth inhibition [5]: -11.8% | growth inhibition [6]: 3.75%

CC(=O)Nc1ccc2c(c1)N(O)C(=O)C2(C)C
growth inhibition [1]: 7.9% | growth inhibition [2]: 6.3% | growth inhibition [3]: 11.4% | growth inhibition [4]: -36.1% | growth inhibition [5]: 5.5% | growth inhibition [6]: -0.6%

COCCCNc1nc(N)c(C#N)c(C#N)c1C#N
growth inhibition [1]: 4.3% | growth inhibition [2]: -6.15% | growth inhibition [3]: 2.85% | growth inhibition [4]: 3.45% | growth inhibition [5]: 19.3% | growth inhibition [6]: 22.2%

CN(C)C1CS(=O)(=O)C1c1ccccc1 (stereo not drawn)
growth inhibition [1]: 19.6% | growth inhibition [2]: 9% | growth inhibition [3]: 7.1% | growth inhibition [4]: -19.5% | growth inhibition [5]: 8.3% | growth inhibition [6]: 1.45%

COc1cc(/C=N/N2CC(=O)N(c3cccc(Cl)c3)CC2=O)cc(OC)c1
growth inhibition [1]: -1.65% | growth inhibition [2]: 5.7% | growth inhibition [3]: -1.6% | growth inhibition [4]: -12.8% | growth inhibition [5]: -4.65% | growth inhibition [6]: 26.7%

CCNC(=S)Nc1ccc(OCC)cc1
growth inhibition [1]: 14.2% | growth inhibition [2]: 24.3% | growth inhibition [3]: 31.4% | growth inhibition [4]: -18.1% | growth inhibition [5]: 33.9% | growth inhibition [6]: 16.4%

OCCSCc1cc2c(cc1Br)OCO2
growth inhibition [1]: -29.5% | growth inhibition [2]: -2% | growth inhibition [3]: -11.8% | growth inhibition [4]: 19.8% | growth inhibition [5]: 12.4% | growth inhibition [6]: 2.15%

C[n+]1ccccc1/C=C/c1cccc([N+](=O)[O-])c1
growth inhibition [1]: -17.6% | growth inhibition [2]: -2.7% | growth inhibition [3]: -1.3% | growth inhibition [4]: -28.8% | growth inhibition [5]: 7.8% | growth inhibition [6]: 1.9%

CC(C(=O)O)C(Nc1ncnc2c1ncn2C1OC(CO)C(O)C1O)C(=O)O (stereo not drawn)
growth inhibition [1]: -8.4% | growth inhibition [2]: -12.2% | growth inhibition [3]: -27.6% | growth inhibition [4]: -2.1% | growth inhibition [5]: 3.5% | growth inhibition [6]: -26.4%

CC(=O)NCc1cc2c3c(c1)CCCN3CCC2
growth inhibition [1]: 6% | growth inhibition [2]: -7.15% | growth inhibition [3]: 4.15% | growth inhibition [4]: -32.5% | growth inhibition [5]: 0.1% | growth inhibition [6]: -4.8%

Cc1nc(C(N)=S)sc1C(=O)CC(=O)C(=O)Nc1cccc(Cl)c1C
growth inhibition [1]: 1.2% | growth inhibition [2]: -2.4% | growth inhibition [3]: -10.2% | growth inhibition [4]: -6.65% | growth inhibition [5]: -0.4% | growth inhibition [6]: -53.4%

OC1(c2ccccc2)CCN(C/C=C/c2ccccc2Cl)CC1
growth inhibition [1]: 66.1% | growth inhibition [2]: 53.9% | growth inhibition [3]: 70.1% (active) | growth inhibition [4]: 77.1% (active) | growth inhibition [5]: 57.6% | growth inhibition [6]: 85.8% (active)

CN(C=C(C#N)C#N)c1ccccc1
growth inhibition [1]: 8.7% | growth inhibition [2]: -4.65% | growth inhibition [3]: -0.1% | growth inhibition [4]: -3.95% | growth inhibition [5]: 9.05% | growth inhibition [6]: 16.4%

CCCNCCCCC(C)Nc1cc(OC)cc2cccnc12 (stereo not drawn)
growth inhibition [1]: 7.1% | growth inhibition [2]: -14.8% | growth inhibition [3]: -15.6% | growth inhibition [4]: -21.1% | growth inhibition [5]: 8.2% | growth inhibition [6]: 23.9%

CCc1cccc(C)c1NC(=O)CC1C(=O)Nc2ccccc2S1=O (stereo not drawn)
growth inhibition [1]: -6.1% | growth inhibition [2]: -0.9% | growth inhibition [3]: 13.2% | growth inhibition [4]: -63.7% | growth inhibition [5]: 9.85% | growth inhibition [6]: 27.4%

CC1CN(Cc2ccccc2)C(=O)C1=O (stereo not drawn)
growth inhibition [1]: -20.4% | growth inhibition [2]: 17.1% | growth inhibition [3]: -21.3% | growth inhibition [4]: -12.7% | growth inhibition [5]: -9.8% | growth inhibition [6]: -11.9%

O=C(c1ccccc1)N(Cc1ccccc1)Cc1ccccc1
growth inhibition [1]: 1% | growth inhibition [2]: 35.1% | growth inhibition [3]: 26.4% | growth inhibition [4]: -34.2% | growth inhibition [5]: 41% | growth inhibition [6]: 28.2%

O=C1[C@H]2ON(c3ccccc3)C(c3ccc(Cl)cc3)[C@H]2C(=O)N1c1ccc(Cc2ccc(N3C(=O)[C@@H]4ON(c5ccccc5)C(c5ccc(Cl)cc5)[C@@H]4C3=O)cc2)cc1 (stereo partly drawn)
growth inhibition [1]: 1.75% | growth inhibition [2]: 8.6% | growth inhibition [3]: 0.2% | growth inhibition [4]: 26.4% | growth inhibition [5]: 21.4% | growth inhibition [6]: 7.6%

CC(C)N1CC2CC(CN(C(=O)c3ccc(Cl)cc3)C2)C1
growth inhibition [1]: -30.4% | growth inhibition [2]: -8.45% | growth inhibition [3]: -8.25% | growth inhibition [4]: 2.95% | growth inhibition [5]: -16.4% | growth inhibition [6]: -5.9%

O=C(OC1CCCCC1)C(=O)OC1CCCCC1
growth inhibition [1]: 3.3% | growth inhibition [2]: -2.3% | growth inhibition [3]: 1.35% | growth inhibition [4]: -37.2% | growth inhibition [5]: -5.45% | growth inhibition [6]: 14%

c1cnc2[nH]cnc2n1
growth inhibition [1]: 2.3% | growth inhibition [2]: 0.6% | growth inhibition [3]: -3.3% | growth inhibition [4]: 5.75% | growth inhibition [5]: 4.85% | growth inhibition [6]: -10.1%

c1cc(Sc2nc(Sc3ccncc3)nc(Sc3ccncc3)n2)ccn1
growth inhibition [1]: 5.15% | growth inhibition [2]: 8.6% | growth inhibition [3]: 14.8% | growth inhibition [4]: 39.2% | growth inhibition [5]: -9.7% | growth inhibition [6]: -7.25%

CCS(=O)(=O)/C=C/c1ccco1
growth inhibition [1]: 28.3% | growth inhibition [2]: -18.6% | growth inhibition [3]: 5.45% | growth inhibition [4]: -36.9% | growth inhibition [5]: 19.6% | growth inhibition [6]: -14.9%

CCCCCCC[CH2][Sn]1([CH2]CCCCCCC)[O]C(=O)c2cccnc2[O]1
growth inhibition [1]: 27.4% | growth inhibition [2]: 7.3% | growth inhibition [3]: 13.2% | growth inhibition [4]: 10.3% | growth inhibition [5]: 17.2% | growth inhibition [6]: 19.8%

CCSc1cc(N)ncn1
growth inhibition [1]: -39.6% | growth inhibition [2]: -18.6% | growth inhibition [3]: -11.5% | growth inhibition [4]: -4.15% | growth inhibition [5]: -14% | growth inhibition [6]: -9.75%

CCCC/C=C/C1C=CC(CCCCCCCC(=O)OCC)C(C(=O)OCC)C1 (stereo not drawn) (tested in a mixture with another compound)
growth inhibition [1]: 21% | growth inhibition [2]: 8.75% | growth inhibition [3]: 20% | growth inhibition [4]: 17.4% | growth inhibition [5]: 2.2% | growth inhibition [6]: -13.4%

Nc1nc(=O)n(C2CC(O)C(CO)O2)cc1I (stereo not drawn)
growth inhibition [1]: -43.3% | growth inhibition [2]: 1% | growth inhibition [3]: 7.55% | growth inhibition [4]: -17.2% | growth inhibition [5]: -0.8% | growth inhibition [6]: 11.2%

CCc1c(C)c2cc(N)ccc2[nH]c1=O
growth inhibition [1]: -8.05% | growth inhibition [2]: 24.1% | growth inhibition [3]: -3.7% | growth inhibition [4]: -23.7% | growth inhibition [5]: -9.9% | growth inhibition [6]: 6.45%

Cc1ccc(/[N+]([O-])=N/N2C(=O)c3ccccc3C2=O)cc1
growth inhibition [1]: -15.4% | growth inhibition [2]: -18.6% | growth inhibition [3]: -10.1% | growth inhibition [4]: -23.5% | growth inhibition [5]: -16.6% | growth inhibition [6]: -2.9%

CC1(C)O[C@@H]2[C@@H](COC(=O)c3ccccc3)C[C@@H](C#N)[C@@H]2O1
growth inhibition [1]: 4.05% | growth inhibition [2]: -0.85% | growth inhibition [3]: -25.6% | growth inhibition [4]: 24.9% | growth inhibition [5]: 38.9% | growth inhibition [6]: -11.2%

CC1(C)CC(=O)C2=C(C1)NC(=S)C(C#N)C2c1ccccc1 (stereo not drawn)
growth inhibition [1]: 10.2% | growth inhibition [2]: -4% | growth inhibition [3]: 14.7% | growth inhibition [4]: 9.55% | growth inhibition [5]: 21.1% | growth inhibition [6]: 30.2%

O=C(Cc1cccc2c(=O)cc(-c3ccccc3)oc12)OCCN1CCOCC1
growth inhibition [1]: 18.9% | growth inhibition [2]: 31.4% | growth inhibition [3]: 0.95% | growth inhibition [4]: 7.4% | growth inhibition [5]: 26.9% | growth inhibition [6]: 29.4%

CCOC1NC(=O)c2ccccc21 (stereo not drawn)
growth inhibition [1]: 22.1% | growth inhibition [2]: 6.15% | growth inhibition [3]: 5.85% | growth inhibition [4]: 22.2% | growth inhibition [5]: 19.1% | growth inhibition [6]: 12.8%

CC(=O)OC1CCC2(C)C(C1)CC(OC(C)=O)C1C2CC(OC(C)=O)C2(C)C(C(C)CC=C(c3ccccc3)c3ccccc3)CCC12 (stereo not drawn)
growth inhibition [1]: 0.1% | growth inhibition [2]: 11.6% | growth inhibition [3]: -4.1% | growth inhibition [4]: -13.7% | growth inhibition [5]: -39.9% | growth inhibition [6]: 8.45%

CC1(C)CC(=O)C=C(NCCCCCCCCNC2=CC(=O)CC(C)(C)C2)C1
growth inhibition [1]: -0.25% | growth inhibition [2]: 19.8% | growth inhibition [3]: 5.7% | growth inhibition [4]: 6.45% | growth inhibition [5]: 5% | growth inhibition [6]: 9.8%

CCOc1snc(C(Cl)(Cl)Cl)c1Cl
growth inhibition [1]: 9.7% | growth inhibition [2]: 15.3% | growth inhibition [3]: 5.05% | growth inhibition [4]: 18% | growth inhibition [5]: 22.3% | growth inhibition [6]: 8.2%

CCOC(=O)N1N=NC(c2ccccc2)C1(c1ccccc1)N1CCOCC1 (stereo not drawn)
growth inhibition [1]: 38.8% | growth inhibition [2]: -14.8% | growth inhibition [3]: 30.3% | growth inhibition [4]: 4.05% | growth inhibition [5]: 10.4% | growth inhibition [6]: 8.7%
